# Kir21 block: Kir2.1 (mouse) channel inhibition; P35561; HEK293-Kir2.1, FluxOR thallium flux fluorescence; active compounds read low; B-score at 10 µM; hit rate 0.85% among 310,000; AID 1672;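 active means fluorescence ratio B-score at or below minus 3 SD of library scores, with starting-brightness B-score within 2 SD, cut at about -4.2 in these data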;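 further: channel flux triggered by added potassium and thallium sulfate stimulus; B-score of peak minus minimum fluorescence over baseline after thallium stimulus; more negative B-score means stronger Kir2.1 block with less thallium influx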
# CHT inh: human CHT choline transport inhibition; Q9GZV3; CHT-expressing cells, membrane potential dye, choline response; active compounds read low; B-score at 10 µM; hit rate 0.86% among 310,000;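 active means B-score over 3 SD under the library average, and starting fluorescence ratio not unusually high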;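 further: choline stimulus applied at its EC90 after an EC20 pre-addition; B-score computed on integrated fluorescence ratio after choline addition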
# Target sequence (Q9GZV3 whole entry, looked up): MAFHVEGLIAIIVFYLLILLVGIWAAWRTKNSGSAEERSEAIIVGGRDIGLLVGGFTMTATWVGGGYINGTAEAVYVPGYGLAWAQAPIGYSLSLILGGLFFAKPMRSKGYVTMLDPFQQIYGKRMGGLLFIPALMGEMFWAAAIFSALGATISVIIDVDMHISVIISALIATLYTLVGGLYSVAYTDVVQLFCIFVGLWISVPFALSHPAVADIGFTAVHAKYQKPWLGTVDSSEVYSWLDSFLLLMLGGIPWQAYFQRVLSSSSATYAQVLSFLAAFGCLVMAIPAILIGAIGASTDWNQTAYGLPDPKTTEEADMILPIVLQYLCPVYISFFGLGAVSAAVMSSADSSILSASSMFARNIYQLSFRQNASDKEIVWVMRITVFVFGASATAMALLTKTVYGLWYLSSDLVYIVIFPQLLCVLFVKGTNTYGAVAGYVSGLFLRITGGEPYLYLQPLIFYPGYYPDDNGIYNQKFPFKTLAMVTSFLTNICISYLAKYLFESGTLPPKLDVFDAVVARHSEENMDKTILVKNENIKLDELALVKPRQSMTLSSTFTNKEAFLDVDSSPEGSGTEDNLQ
# ANO1 block: inhibitors of mouse TMEM16A calcium-activated chloride channel. normalized B-score (activity score, 25-100; higher = stronger inhibition) at 10 µM. hit rate 1.2% among 310,000. HEK293 TMEM16A/YFP iodide influx fluorescence, ionomycin. Q8BHY3. AID 588511;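 active means ratio plate-corrected score three or more library SD toward inhibition, starting fluorescence score within five deviations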;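 further: score derived from kinetic fluorescence span divided by baseline fluorescence per well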
# Rce1 inh: blocks yeast Ras-converting enzyme; yeast membranes, quenched prenylated peptide cleavage fluorescence; AID 2563; hit rate 0.27% among 290,000; Q03530; calls only;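 active means fall in fluorescence gain of 50% or more versus controls, with final raw signal at or below 3038400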
# TMEM16A act: mouse TMEM16A channel activation, primary screen. Q8BHY3. HEK293 TMEM16A/YFP-H148Q/I152L, iodide quench fluorescence; active compounds read low. B-score at 10 µM. hit rate 0.3% among 340,000. AID 623877;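 active means fluorescence-ratio B-score plate-corrected deviation score at least 3 library SD below zero, with starting fluorescence score within 5 deviations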;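 further: channel opened by trigger with iodide after compound preincubation; score built on the fluorescence ratio of max minus min over baseline; more negative score means more quench and so TMEM16A activation or potentiation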
# CHT allo act: human CHT allosteric activation | B-score at 10 µM | CHT-expressing cells, membrane potential dye, choline EC20; active compounds read high; LV-AA mutant CHT in HEK293 cells | hit rate 0.49% among 310,000;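 active means initial fluorescence not abnormally high and integrated response B-score, plate-corrected, over 3 SD above library mean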
# A number is an active result; 0 = inactive; - = not tested or not shown; + = active, no number. Sampled rows, rich in hits. Any-hit rate of the full collection: about 3.2%.
SMILES,Kir21 block,CHT inh,ANO1 block,Rce1 inh,TMEM16A act,CHT allo act
COc1ccc(CNC(=O)c2ccccc2NS(C)(=O)=O)cc1,0,0,0,+,0,0
CC1CCN(c2ccccc2NC(=O)c2ccc(C#N)cc2F)CC1,0,0,0,0,0,0
CC1=CCC2C(=O)N(c3cc(C)on3)C(=O)C2C1 (stereo not drawn),0,0,0,0,0,0
Cc1cc(NC(=O)c2ccc(S(=O)(=O)N3CCCC3)cc2)nc2c1c(=O)oc1ccccc12,0,-,-,0,-14,-
CC1CCC(C(C)C)C(OC(=O)COC(=O)c2cccn2C)C1 (stereo not drawn),0,0,0,0,0,0
CC(C)[C@H](Nc1ccc(C(F)(F)F)cc1[N+](=O)[O-])C(=O)O,0,0,0,0,0,0
COc1ccc(NC(=O)CN2CCC(C(N)=O)(N3CCCCC3)CC2)c(OC)c1,0,0,0,0,0,0
COc1ccc(S(=O)(=O)N2CCCc3ccccc32)cc1OC,-5.29,0,0,0,0,0
CCc1cc(/C(Cc2ccc3ccccc3n2)=N\O)c(O)cc1O,0,0,100,0,0,0
Cc1ccc(CSc2nnc(-c3ccc(NS(=O)(=O)c4ccccc4)cc3)o2)cc1,0,0,0,0,0,0
COc1ccc(NC(=O)N2CCN(C(=O)C(Cc3ccc(F)cc3)NC(C)=O)CC2)cc1 (stereo not drawn),0,0,0,0,0,0
COc1ccc(Br)cc1CN(C)CC(=O)Nc1cccc(S(=O)(=O)N2CCCC2)c1,-,-,-,-,0,-
CCc1c(C)nc2ncnn2c1Nc1ccccc1C,0,0,0,0,0,0
CCCOc1cccc(-c2cc(C(=O)N/N=C/c3cccnc3)c3ccccc3n2)c1,0,0,25,0,0,0
C#CCOCCOCCOCCNc1nc(N2CCN(C(=O)CCCCCCCCCCNC(=O)[C@H]([C@@H](C)CC)n3cc(CCCCCN)nn3)CC2)nc(N2CCN(C(=O)CCCCCCCCCCNC(=O)[C@H](CO)n3cc(CCCCCN)nn3)CC2)n1,-,0,25,-,-17,0
CCN1C(Nc2ccccc2)=NC[C@@H]1Cc1ccccc1,0,0,0,0,0,0
Nc1nc(NCCc2ccccc2)nc(NCc2ccccc2)c1[N+](=O)[O-],0,0,0,0,0,0
CCN(C/C=C/c1ccccc1OC)Cc1ccccc1,-4.8,0,0,0,0,0
Cc1ccc(C(C[N+](=O)[O-])n2nc(C)cc2C)cc1 (stereo not drawn),-8,0,0,-,0,0
O=C(CCl)N1CCCC1c1ccc2c(c1)OCCO2 (stereo not drawn),0,0,0,0,0,0
Cc1cc(C)nc(SCc2nnc(SCC(=O)N3CCCc4ccccc43)o2)n1,-5,0,0,-,0,0
COc1ccc(N=C2SC(CC(=O)Nc3ccccc3)C(=O)N2CCc2ccccn2)cc1 (stereo not drawn),0,0,0,0,0,0
CC(NCCC(c1ccccc1)c1ccccc1)c1ccccc1 (stereo not drawn),-6.4,0,0,0,0,0
COc1ccc(C(CNC(=O)c2ccc(N3CCCC3=O)cc2)N(C)C)cc1 (stereo not drawn),0,0,25,0,0,0
CC(Cc1cccs1)NC(=S)Nc1ccc(Cl)c(Cl)c1 (stereo not drawn),0,0,0,0,0,0
SMILES,Kir21 block,CHT inh,ANO1 block,Rce1 inh,TMEM16A act,CHT allo act
O=C1OC(c2ccccc2)=C/C1=C/N1CCCCC1,0,0,0,0,0,0
Cc1ccc2[nH]c3c(N4CCOCC4)ncnc3c2c1,0,0,0,0,0,0
CN1CCCN(Cc2ccccc2Br)CC1,0,0,0,-,0,0
Nc1nc2c(s1)CC(c1ccccc1)CC2 (stereo not drawn),0,0,25,0,0,0
CCc1ccc(/C=C2/SC(=S)N(CCC(=O)Nc3cccc(C(=O)O)c3)C2=O)cc1,0,-5.9,0,0,0,0
CCOC(=O)Cc1csc(NC(=O)CSc2nc(=O)[nH]c3c2CCC3)n1,0,0,0,0,0,0
CCc1cc(N2CCOCC2)cc2c1[nH]c1ccccc12,0,0,0,+,0,0
NS(=O)(=O)c1ccc(CNC(=O)Cn2nc(C(F)F)cc2C(F)F)cc1,-,-,-,-,-4.6,-
CCN(c1ccc(F)cc1)S(=O)(=O)c1cccc2nsnc12,-5.5,0,0,0,0,0
O=C1OCCC1Sc1nc2ccccc2n1Cc1ccccc1 (stereo not drawn),0,0,0,0,0,0
CC[n+]1c(/C=C/c2ccc(N(C)C)cc2)ccc2ccccc21,-13.8,0,0,0,0,0
Cc1ccc(N2C(=O)C3C(C2=O)C2C=CC3C23CC3)c([N+](=O)[O-])c1 (stereo not drawn),0,0,0,0,0,0
O=C(Oc1coc(CSc2nnc(NC(=O)C3CC3)s2)cc1=O)c1c(F)cccc1F,0,0,0,0,0,0
CC(NS(=O)(=O)c1ccc2c(c1)c(=O)n(C)c(=O)n2C)C(=O)NC1CCCCC1 (stereo not drawn),0,0,0,0,0,0
COc1ccc(N2CCN(CCCNC(=O)C(=O)c3c(C)n(C)c4ccccc34)CC2)cc1,0,0,0,0,0,0
O=C(CSc1nc2ncc(Cl)cc2[nH]1)Nc1ccccc1-c1ccccc1,0,0,100,0,0,0
COc1ccc(CN2CCCC(C(=O)c3cccc(C(F)(F)F)c3)C2)cc1O (stereo not drawn),-12.2,0,0,0,0,0
COc1cc(OC)cc(-c2oc(=O)c3cc(OC)c(OC)cc3c2C(F)(F)F)c1,-,-,-,-,0,-
CC1CCCC(C)N1CCNC(=O)CCc1nnc2n(Cc3ccccc3)c(=O)c3ccccc3n12 (stereo not drawn),0,0,0,0,0,0
Cc1cc(C)c2nc(-c3ccccn3)cc(C(=O)Nc3ccc(S(=O)(=O)Nc4cc(C)on4)cc3)c2c1,0,0,25,0,0,0
CCOc1ccc(CN(C)CC(O)COC(c2ccc(OC)cc2)c2ccc(OC)cc2)cc1 (stereo not drawn),-7.7,0,0,0,0,0
CN(C1CCCCC1)S(=O)(=O)c1cccc2nsnc12,-5.1,0,0,0,0,0
COc1ccc(C2CC(c3cccs3)=NN2c2ccc(C=O)cc2)cc1 (stereo not drawn),0,0,0,+,-,0
On1c2c(c3c4nonc4ccc31)CCCC2,0,-11,100,0,-,0
COc1ccc(C(C)(C)C)cc1NC(=O)CCCN1C(=O)CN(C)C1=O,-,-,-,-,0,-
O=C(NC(=S)Nc1ccccc1N1CCCCC1)c1ccco1,0,0,0,0,0,0
CCOC(=O)c1c(CSC(=N)N)n(-c2ccccc2)c2cc(Br)c(OC(C)=O)cc12,-4.45,0,0,0,0,0
COc1ccc(C(=O)NCCS(=O)(=O)N2CCc3ccccc3C2)cc1,0,0,0,0,0,0
CCOc1ccccc1N(C)C(=O)c1ccc2c(=O)n3c(nc2c1)CCCCC3,0,0,0,0,0,0
Cc1cc(C)c2nc(-c3ccccn3)cc(C(=O)Nc3ccc(S(=O)(=O)Nc4onc(C)c4C)cc3)c2c1,0,0,0,0,0,0
